The record followed here is PubChem BioAssay.

Molecules are shown by their SMILES. Values without a mark were called inactive. For some assays here: Entries with a potency or affinity are not part of this list. Calls of active or inactive are those of the source. Unless noted, how the calls were made is not given here.

A short description of assay [1]: antimalarial activity against Dd2 strain (AID 2302;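 active means growth inhibition above 50% at the single 2 µM test dose, taken to imply half-maximal potency below 2 µM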;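 further: 0% = DMSO untreated growth and 100% = chloroquine plus artemisinin killed control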). The note with it: P. falciparum Dd2 in RBCs, LDH growth readout, 72 h; at 2 µM; hits give high values.
A short description of assay [2]: HepG2 cytotoxicity, primary screen, cytotoxicity control for P. falciparum antimalarial project, cell-based, ATP luminescence (AID 2303;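 active means inhibition above 50%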;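 further: 0% = DMSO wells and 100% = digitonin-killed cells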). The note with it: HepG2 viability, 24-48 h, at 10 µM, hits give high values.
Assay [3] addresses L-lactate dehydrogenase (Plasmodium falciparum (isolate CDC / Honduras)) (UniProt Q27743). Briefly: PfLDH activity inhibition – cell lysate, 3D7 strain, counter-screen for P. falciparum growth inhibition project (AID 2304).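 Further: 0% = vehicle and 100% = reference inhibitor.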 The note with it: P. falciparum 3D7 crude extract, LDH APAD/NBT absorbance; at 2 µM; hits give high values. (Counterscreens check selectivity or assay interference.)

Assay [4] in a line: inhibition of 3D7 malaria parasite growth – strain 3D7 (AID 2306).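 Further: 0% = DMSO wells and 100% = chloroquine plus artemisinin control wells.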 The note with it: P. falciparum 3D7 erythrocytic growth, LDH absorbance, 72 h; at 2 µM; hits give high values.
Assay [5] concerns the target Calcium-dependent protein kinase 1 (Plasmodium falciparum (isolate 3D7)) (UniProt P62344). Briefly: PfCDPK1 kinase inhibitors, biochemical, TCAMS library (AID 1159585; cut-off not given, nearly all actives have IC50 up to about 0.98 µM;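 further: inhibitors leave more ATP so luminescence rises with inhibition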). To be noted: recombinant PfCDPK1, Kinase-Glo ATP depletion luminescence. For orientation: Kinase-Glo reads ATP consumption through a luciferase reaction.
In assay [6] the target is Plasmodium falciparum protein kinase 6 (PK6, PF3D7_1337100) (UniProt Q8IDW1). Description: PfPK6 kinase inhibitors, biochemical, TCAMS library (AID 1159586). The note with it: recombinant PfPK6, Kinase-Glo ATP depletion luminescence.
Assay [7] deals with Protein kinase 7 (PK7), Plasmodium falciparum 3D7 (PF3D7_0213400) (UniProt Q7YTF7). Description: inhibition of Plasmodium PK7 catalytic activity – biochemical, TCAMS antimalarial set, Kinase-Glo luminescence (AID 1159587). To be noted: recombinant PfPK7, Kinase-Glo ATP depletion luminescence.
Assay [8] addresses Calcium-dependent protein kinase 4 (Plasmodium falciparum (isolate 3D7)) (UniProt Q8IBS5). Briefly: PfCDPK4 kinase inhibitors, biochemical, TCAMS library (AID 1159588; cut-off not given, nearly all actives have IC50 up to about 0.91 µM). To be noted: recombinant PfCDPK4, Kinase-Glo ATP depletion luminescence.

Calcium-dependent protein kinase 1 (Plasmodium falciparum (isolate 3D7)), sequence (P62344 whole entry, looked up): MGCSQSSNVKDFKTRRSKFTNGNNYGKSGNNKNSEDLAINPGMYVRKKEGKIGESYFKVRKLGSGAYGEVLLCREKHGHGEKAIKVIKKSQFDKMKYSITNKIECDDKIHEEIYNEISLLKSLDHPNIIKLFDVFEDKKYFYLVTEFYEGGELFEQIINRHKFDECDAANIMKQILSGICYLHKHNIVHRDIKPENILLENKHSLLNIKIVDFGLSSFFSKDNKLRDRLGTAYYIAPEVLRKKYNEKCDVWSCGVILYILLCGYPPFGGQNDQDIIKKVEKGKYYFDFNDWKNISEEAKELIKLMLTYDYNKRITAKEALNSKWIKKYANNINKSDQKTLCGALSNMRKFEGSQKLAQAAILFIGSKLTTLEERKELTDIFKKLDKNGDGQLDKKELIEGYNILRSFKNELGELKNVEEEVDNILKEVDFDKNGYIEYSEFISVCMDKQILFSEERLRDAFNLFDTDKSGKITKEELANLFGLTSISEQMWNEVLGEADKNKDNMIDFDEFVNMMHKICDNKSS
Calcium-dependent protein kinase 4 (Plasmodium falciparum (isolate 3D7)), sequence (Q8IBS5 whole entry, looked up): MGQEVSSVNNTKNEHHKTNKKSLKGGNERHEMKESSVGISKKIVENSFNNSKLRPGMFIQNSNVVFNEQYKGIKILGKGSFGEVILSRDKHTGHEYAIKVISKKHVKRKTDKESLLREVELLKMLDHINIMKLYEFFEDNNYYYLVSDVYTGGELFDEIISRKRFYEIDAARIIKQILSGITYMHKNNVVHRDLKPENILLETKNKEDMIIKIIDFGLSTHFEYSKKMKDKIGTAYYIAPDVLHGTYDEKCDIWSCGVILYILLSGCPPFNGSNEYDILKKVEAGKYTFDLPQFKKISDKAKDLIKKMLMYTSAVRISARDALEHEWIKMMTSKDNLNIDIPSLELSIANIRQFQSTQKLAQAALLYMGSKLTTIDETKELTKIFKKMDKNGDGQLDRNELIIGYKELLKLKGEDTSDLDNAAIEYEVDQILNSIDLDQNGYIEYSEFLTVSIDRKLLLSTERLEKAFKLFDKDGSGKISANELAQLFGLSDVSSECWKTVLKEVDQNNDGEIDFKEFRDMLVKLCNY
Protein kinase 7 (PK7), Plasmodium falciparum 3D7 (PF3D7_0213400), sequence (Q7YTF7 1-343): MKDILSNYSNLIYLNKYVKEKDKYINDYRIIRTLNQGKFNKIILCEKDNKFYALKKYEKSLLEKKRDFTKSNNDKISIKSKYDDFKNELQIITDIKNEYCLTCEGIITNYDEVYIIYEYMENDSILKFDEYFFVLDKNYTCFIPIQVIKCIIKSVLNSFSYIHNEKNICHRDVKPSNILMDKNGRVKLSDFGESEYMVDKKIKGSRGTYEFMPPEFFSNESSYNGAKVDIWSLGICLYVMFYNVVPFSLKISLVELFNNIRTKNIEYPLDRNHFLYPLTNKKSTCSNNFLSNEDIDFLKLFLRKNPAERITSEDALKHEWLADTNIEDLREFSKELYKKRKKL
L-lactate dehydrogenase (Plasmodium falciparum (isolate CDC / Honduras)), sequence (Q27743 whole entry, looked up): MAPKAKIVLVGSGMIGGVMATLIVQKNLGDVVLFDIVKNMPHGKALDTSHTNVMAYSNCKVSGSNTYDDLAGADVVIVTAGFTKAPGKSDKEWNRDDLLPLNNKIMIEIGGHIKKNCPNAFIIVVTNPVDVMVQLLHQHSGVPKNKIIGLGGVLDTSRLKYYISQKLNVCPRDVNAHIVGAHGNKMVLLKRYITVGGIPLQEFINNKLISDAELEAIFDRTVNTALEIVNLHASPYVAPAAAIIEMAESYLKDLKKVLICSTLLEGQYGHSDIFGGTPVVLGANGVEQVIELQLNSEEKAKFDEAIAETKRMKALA
Plasmodium falciparum protein kinase 6 (PK6, PF3D7_1337100), sequence (Q8IDW1 1-305): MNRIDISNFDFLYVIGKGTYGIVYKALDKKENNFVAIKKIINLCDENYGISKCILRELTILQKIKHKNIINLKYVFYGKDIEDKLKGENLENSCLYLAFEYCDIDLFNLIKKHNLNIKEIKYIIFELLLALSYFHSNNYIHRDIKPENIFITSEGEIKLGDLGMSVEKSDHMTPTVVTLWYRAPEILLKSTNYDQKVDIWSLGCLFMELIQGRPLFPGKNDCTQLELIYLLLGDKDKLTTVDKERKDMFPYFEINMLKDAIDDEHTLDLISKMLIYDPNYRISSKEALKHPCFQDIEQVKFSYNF

On to `Cc1cccc2sc(N(CCCn3ccnc3)C(=O)C=Cc3cccs3)nc12`, for which the growth inhibition in assay [1] was 9%; in assay [4], 91% (active). The inhibition in assay [2] is -6%; in assay [3] it was 2%. Further, the outcome in assay [5], in assay [6], in assay [7] and in assay [8] was inactive.
For the compound `O=C(Nc1ccccc1O)C1CCN(c2ncnc3cc(-c4ccc(F)cc4)sc23)CC1`, the growth inhibition was 94% (active) in assay [1] and 97% (active) in assay [4]. Also, the values for the inhibition in assay [2] and in assay [3] were 10% and 4%, respectively. For the same compound, the outcome in assay [5], in assay [6], in assay [7] and in assay [8] was inactive.
As to `Cc1[nH]c(C)c(-c2ccc(C(=O)c3ccc(Cl)cc3)cc2)c(=O)c1Cl`, the growth inhibition in assay [1] is 95% (active); in assay [4], 98% (active). Further, the inhibition is -1% in assay [2] and 4% in assay [3]. For the same compound, the result in assay [5], in assay [6], in assay [7] and in assay [8] was inactive.
With `CN1CCC(Oc2ccc(CN3CC[C@H](NC(=O)c4cc(F)cc(F)c4)C3)c3ccccc23)C1` (some centres not stated), the growth inhibition is 23% in assay [1] and 98% (active) in assay [4]. The inhibition in assay [2] is 26%; in assay [3], 5%. For the same compound, the outcome in assay [5], in assay [6], in assay [7] and in assay [8] was inactive.
As for `CC(C)(C)c1ccc(CNCC(C)(C)c2nc(-c3ccc(Cl)c(O)c3)c(-c3ccnc(N)n3)[nH]2)cc1`, the growth inhibition in assay [1] is 54% (active); in assay [4], 100% (active). Moreover, the inhibition in assay [2] is 28%; in assay [3] it was -7%. The outcome in assay [5], in assay [6], in assay [7] and in assay [8] was inactive.
On to `COc1ccc2c(NN=Cc3ccc([N+](=O)[O-])cc3)ccnc2c1`, for which the figures for the growth inhibition in assay [1] and in assay [4] were 98% (active) and 100% (active), respectively. For the same compound, the inhibition in assay [2] and in assay [3] was -1% in each case. Further, the outcome in assay [5], in assay [6], in assay [7] and in assay [8] was inactive.
As for `COc1cc(CNC[C@@H](O)[C@H](Cc2ccccc2)NC(=O)c2cc(C3CCCC3)cc(N3CCCC3=O)c2)cc(OC)c1`, the growth inhibition in assay [1] was 76% (active); in assay [4], 97% (active). The values for the inhibition in assay [2] and in assay [3] were 16% and 6%, respectively. In addition, the result in assay [5], in assay [6], in assay [7] and in assay [8] was inactive.
As to `CN1CCN(CCNc2c3ccccc3nc3c2ccc2ccccc23)CC1`, the growth inhibition was 66% (active) in assay [1] and 101% (active) in assay [4]. For the same compound, the figures for the inhibition in assay [2] and in assay [3] were 76% (active) and -6%, respectively. Also, the result in assay [5], in assay [6], in assay [7] and in assay [8] was inactive.
As to `CC1CCN(CC[C@H]2CCCN2S(=O)(=O)c2cccc(NC(=O)c3ccc(-c4ccc(Cl)cc4)o3)c2)CC1`, the results for the growth inhibition in assay [1] and in assay [4] were 65% (active) and 101% (active), respectively. For the same compound, the inhibition in assay [2] is 45%; in assay [3] it was 3%. Moreover, the result in assay [5], in assay [6], in assay [7] and in assay [8] was inactive.
As for `CC1CC(NCCCNc2cc(=O)c3ccccc3[nH]2)c2c(Cl)c(Cl)cc(Cl)c21` (configuration not stated), the results for the growth inhibition in assay [1] and in assay [4] were 52% (active) and 87% (active), respectively. Moreover, the inhibition in assay [2] is 6%; in assay [3], 2%. Further, the result in assay [5], in assay [6], in assay [7] and in assay [8] was inactive.
Consider `CC(C)c1ccc(NC(=O)c2ccc(CN3CCCN(Cc4cccc(O)c4)CC3)cc2)cc1`, for which the growth inhibition in assay [1] was 58% (active); in assay [4], 100% (active). Also, the results for the inhibition in assay [2] and in assay [3] were 51% (active) and -4%, respectively. Also, the result in assay [5], in assay [6], in assay [7] and in assay [8] was inactive.
For the compound `COc1ccc2nccc(NN=Cc3cccnc3)c2c1`, the growth inhibition was 84% (active) in assay [1] and 100% (active) in assay [4]. For the same compound, the inhibition in assay [2] is -1%; in assay [3], -6%. Also, the outcome in assay [5], in assay [6], in assay [7] and in assay [8] was inactive.
Turning to `C=CCC(CC=C)N1C(=O)C(c2ccccc2)(c2ccccc2)N=C1N`, the growth inhibition in assay [1] was 97% (active); in assay [4], 98% (active). Also, the inhibition was 35% in assay [2] and -3% in assay [3]. The result in assay [5], in assay [6], in assay [7] and in assay [8] was inactive.
`COc1cccc(CNC[C@@H](O)[C@H](Cc2ccccc2)NC(=O)c2cc(C(C)C)cc(N3CCCC3=O)c2)c1`: the growth inhibition in assay [1] is 61% (active); in assay [4] it was 95% (active). Besides, the inhibition in assay [2] was 1%; in assay [3], -4%. Moreover, the result in assay [5], in assay [6], in assay [7] and in assay [8] was inactive.
For `COc1cc2nccc(Nc3cc(C)cc(O)c3)c2cc1OC`, the growth inhibition in assay [1] was -2%; in assay [4] it was 97% (active). For the same compound, the inhibition in assay [2] was -6%; in assay [3], 0%. Further, the result in assay [5], in assay [6], in assay [7] and in assay [8] was inactive.
On to `CN(C)CCNC(=O)c1ccc2c(c1)ncn2-c1cc(OCc2ccccc2C(F)(F)F)c(C(N)=O)s1` (tested in a mixture with another compound), for which the growth inhibition was 8% in assay [1] and 90% (active) in assay [4]. Besides, the inhibition in assay [2] was -9%; in assay [3], 1%. Moreover, the result in assay [5], in assay [6], in assay [7] and in assay [8] was inactive.
Regarding `Clc1cc(Cl)c2cc(CN[C@H]3CCC[C@@H]3CNc3nc4ccccc4[nH]3)[nH]c2c1`, the growth inhibition was 58% (active) in assay [1] and 99% (active) in assay [4]. The values for the inhibition in assay [2] and in assay [3] were 85% (active) and -1%, respectively. In addition, the outcome in assay [5], in assay [6], in assay [7] and in assay [8] was inactive.
Turning to `COc1ccccc1C1CCN(C2CCC(NC(=O)/C=C/c3ccc4c(c3)OC(F)(F)O4)CC2)CC1` (configuration not stated), the growth inhibition was 31% in assay [1] and 98% (active) in assay [4]. Also, the inhibition in assay [2] was 52% (active); in assay [3], -2%. Further, the outcome in assay [5], in assay [6], in assay [7] and in assay [8] was inactive.
Take `Cc1nccc2c(NC(=O)N[C@@H]3CCN(c4ncc(C(F)(F)F)cc4Br)C3)cccc12`: the growth inhibition is 27% in assay [1] and 96% (active) in assay [4]. The inhibition is 21% in assay [2] and -4% in assay [3]. Also, the outcome in assay [5], in assay [6], in assay [7] and in assay [8] was inactive.

The inhibition is the change of the read-out against control, counted positive when it falls.
